Source: the supplement of paper PMC6555819

What was measured:
Assay in all cases: PBM binding z-score (relative to random genomic background probes); higher = stronger binding; sequences stand for … in GC…GCGATTGACAGCGTAGAATGAAGG
[1] = test system: FXR:RXRa (NR concentration 270 nM, RXRa partner concentration 90 nM)
In short: (§1)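 For binding z-scores, the reference was random background probes on custom Agilent 4×180K protein-binding microarrays. These arrays were incubated 1 h with ligand-free nuclear receptor dimers in PBS pH 7.4, 2% milk, 0.02% Triton X-100, 1 mM DTT, 0.2 mg/mL BSA and 0.4 mg/ml salmon testes DNA. Fluorescence was scanned after antibody detection of each partner (one per run) and regression-normalized.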

[2] = test system: LXRa:RXRa (NR concentration 270 nM, RXRa partner concentration 90 nM)
In short: as §1

[3] = test system: LXRa homodimer (NR concentration 270 nM)
In short: as §1

[4] = test system: LXRb:RXRa (NR concentration 270 nM, RXRa partner concentration 90 nM)
In short: as §1

[5] = test system: LXRb homodimer (NR concentration 270 nM)
In short: as §1

[6] = test system: PPARa:RXRa (NR concentration 270 nM, RXRa partner concentration 90 nM)
In short: as §1

[7] = test system: PPARg:RXRa (NR concentration 180 nM, RXRa partner concentration 90 nM)
In short: as §1

[8] = test system: PPARg:RXRa 270nM:90nM, anti-RXR (NR concentration 270 nM, RXRa partner concentration 90 nM)
In short: as §1

[9] = test system: PPARg:RXRa 30nM:10nM, anti-RXR (NR concentration 30 nM, RXRa partner concentration 10 nM)
In short: as §1

[10] = test system: PPARg:RXRa 90nM:30nM, anti-RXR (NR concentration 90 nM, RXRa partner concentration 30 nM)
In short: as §1

[11] = test system: PPARg:RXRa DBDmut IVT, anti-RXR (DBD mutation: RXRa K156A/R161A, NR concentration 270 nM, RXRa partner concentration 90 nM)
In short: as §1

[12] = test system: PPARg:RXRa IVT, anti-PPARg (NR concentration 270 nM, RXRa partner concentration 90 nM)
In short: as §1

[13] = test system: PPARg DBDmut:RXRa IVT, anti-PPARg (DBD mutation: PPARg1 K132A/R137A, NR concentration 270 nM, RXRa partner concentration 90 nM)
In short: as §1

[14] = test system: PPARg DBDmut IVT, anti-PPARg (DBD mutation: PPARg1 K132A/R137A, NR concentration 270 nM)
In short: as §1

[15] = test system: PPARg homodimer (NR concentration 180 nM)
In short: as §1

[16] = test system: PXR:RXRa (NR concentration 270 nM, RXRa partner concentration 90 nM)
In short: as §1

[17] = test system: PXR homodimer (NR concentration 270 nM)
In short: as §1

[18] = test system: RARa homodimer (NR concentration 270 nM)
In short: as §1

[19] = test system: RARb:RXRa (NR concentration 270 nM, RXRa partner concentration 90 nM)
In short: as §1

[20] = test system: RARa:RXR (NR concentration 270 nM, RXRa partner concentration 90 nM)
In short: as §1

Row | Sequence | PBM binding z-score [1] | PBM binding z-score [2] | PBM binding z-score [3] | PBM binding z-score [4] | PBM binding z-score [5] | PBM binding z-score [6] | PBM binding z-score [7] | PBM binding z-score [8] | PBM binding z-score [9] | PBM binding z-score [10] | PBM binding z-score [11] | PBM binding z-score [12] | PBM binding z-score [13] | PBM binding z-score [14] | PBM binding z-score [15] | PBM binding z-score [16] | PBM binding z-score [17] | PBM binding z-score [18] | PBM binding z-score [19] | PBM binding z-score [20]
1 | TCTCGGAGGACACGAAAGGTCAGAACTCGACATC | 2.77 | 3.63 | 3.3 | 3.19 | 0.189 | 3.29 | 1.1 | 2.1 | 2.51 | 2.07 | 1.63 | 1.22 | -0.541 | -0.269 | 3.91 | 4.08 | 0.978 | 2 | 3.83 | –
2 | ATCCAAAGGTCGAGGTGAGTATAGAGAAAGGGAA | 4.69 | 4.08 | 0.242 | 3.36 | 0.755 | 4.91 | 4.74 | 4.86 | 1.7 | 3.57 | 0.646 | 2.87 | 1.42 | 1.42 | 1.71 | 2.84 | 0.536 | 1.18 | 4.43 | –
3 | CGTCAAAGTTCAAGGCAACGTAACAGAAAGCAGC | 5.83 | 5.32 | 2.35 | 2.97 | 0.47 | 4.47 | 3.88 | 4.87 | 1.54 | 3.53 | 0.106 | 1.35 | -0.0637 | 0.203 | 2.24 | 3.56 | 1.41 | 0.477 | 4.98 | 2.87
4 | ATCGAAAGGTCGAAGGTCAGTATACCCACCCGAA | 5.6 | 4.68 | 1.05 | 4.53 | 0.966 | 5.61 | 6.96 | 6.43 | 3.83 | 5.97 | 0.724 | 3.24 | 0.938 | 0.568 | 2.47 | 5.13 | 0.812 | 1.68 | 4.54 | –
5 | CAATCTAGGTCACGAAAGGTCAAAGTCGAATGAC | 7.83 | 8.36 | 8 | 7.57 | 3.05 | 6.84 | 10.7 | 8.68 | 7.62 | 9.02 | 8.53 | 9.13 | 5.67 | 4 | 6.67 | 7.2 | 3.37 | 4.3 | 5.76 | –
6 | TCTTGTAGATCAAAGGTTAAGACAGCCGAAGCCT | 1.72 | 2.27 | 0.473 | 2.31 | -0.101 | 4.74 | 8.11 | 8.23 | 7.63 | 8.39 | 2.1 | 3.94 | 1.03 | 0.9 | 1.28 | 2.12 | -0.0752 | 0.276 | 1.91 | –
7 | CAAACTAGGTCAAAGGTCAAAGTTGAGCCAACCA | 8.49 | 7.15 | 5.63 | 7.42 | 3.19 | 7.85 | 14 | 11.5 | 12.5 | 13.5 | 8.56 | 9.49 | 2.5 | 3.77 | 3.75 | 7.31 | 1.83 | 2.12 | 5.96 | –
8 | CCTAGCAGGCCAGGGTCACCCAAGCATTTCGCTT | 2.7 | 1.95 | -0.482 | 2.3 | -1.1 | 3.82 | 1.34 | 2.02 | -0.0989 | 1.43 | -0.0206 | 1.79 | -0.767 | -1.42 | 1.59 | 3.36 | -0.361 | -0.318 | 3.12 | –
9 | CCAACTAGGTCATTGACAGGACAGTGAATAGTAA | 4.34 | 3.06 | 0.961 | 2.18 | 0.671 | 3.92 | 5.95 | 5.66 | 2.77 | 5.03 | 7.67 | 7.49 | 1.99 | 0.953 | 1.89 | 1.68 | 0.805 | 1.58 | 3.77 | 2.23
10 | CGAACGAGGTCAGAACAGGACAGTGAAGGATGAT | 5.64 | 4.06 | 0.279 | 2.95 | 0.317 | 4.97 | 4.86 | 4.15 | 1.32 | 3.02 | 3.38 | 4.26 | 0.826 | 0.461 | 1.39 | 3.87 | 0.676 | 0.667 | 4.4 | –
11 | TAGCCAAGGTCATTCAGGGGCCAGTATAGAAAGC | 7.35 | 5.84 | 1.66 | 4.6 | 2.35 | 5.19 | 4.6 | 4.81 | 1.47 | 3.17 | 1.73 | 3 | 1.11 | 0.966 | 3.14 | 4.91 | 1.43 | 0.389 | 5.06 | 5.72
12 | CGTCCAAGGTCATAGGAGGTCACTGAAGACAGAT | 7.73 | 7.6 | 6.16 | 6.62 | 1.26 | 6.26 | 6.52 | 6.6 | 3.16 | 5.31 | 3.85 | 5.27 | 1.24 | 1.12 | 5.21 | 7.29 | 6.78 | 3.25 | 5.39 | –
13 | GCTAGTAGGTCAGTAAAAGGTCACACACCGGTCG | 4.98 | 5.45 | 5.31 | 5.01 | 1.21 | 5.55 | 7.3 | 6.72 | 4.43 | 6.42 | 7.2 | 7.29 | 3.2 | 3.78 | 6.95 | 5.97 | 1.43 | 2.9 | 5.4 | –
14 | TTACCAAGGTGAAAGGTCGGTGATGCACGCCTTG | 2.27 | 1.8 | -0.377 | 1.34 | -0.609 | 4.27 | 7.36 | 6.88 | 6.6 | 7.95 | 2.41 | 4.51 | 1.85 | 0.075 | 1.26 | 2.17 | -0.356 | -0.0129 | 2.65 | 3.77
